NS1 function inh: qHTS Assay for Inhibitors of Influenza NS1 Protein Function; Potency, µM (series often up to 46.1 µM), for the others: at the top dose activity, positive = more growth; 270,000 compounds, 0.4% hits; calls by dose curve; note: potency is the fitted concentration of half-maximal effect; actives are rising curves; nearly all actives have a fitted effect of over 50% in size
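A cell-based growth assay was used: compounds that relieve NS1-induced slow growth of budding yeast raise OD600. Assay medium was yeast nitrogen base with ammonium sulphate and -URA supplement, pH 6.0, with 2% galactose.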
Pf growth 48h: Primary qHTS for delayed death inhibitors of the malarial parasite plastid, 48 hour incubation. P. falciparum luciferase growth in erythrocytes, 48 h. Potency, µM (top dose mostly 28.7 µM), inactives show at the highest dose activity change, negative = inhibition, hits mostly inhibitors. 310,000 compounds, 5.9% hits; note: potency is the fitted concentration of half-maximal effect; % is set by controls: 0 for no effect and ±100 for the full control effect
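Luciferase-expressing P. falciparum in infected erythrocytes (2% hematocrit, 0.1% parasitemia final) in RPMI 1640/0.5% Albumax were exposed to compound for 48 hours at 37 C, 5% CO2; growth read as luminescence.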
CHX counter: Cycloheximide Counterscreen for Small Molecule Inhibitors of Shiga Toxin | cell reporter, cycloheximide protein synthesis inhibition counterscreen | max response, % | 300,000 compounds, 12% hits | AID 2314, 2010; in the data active = max response mostly above about 13%, no sharp cut-off; inactive = mostly below about 14%; note: read at 38.3 µM for the half of the compounds with a filed dose; 0% is about no effect
Pf growth 96h: Primary qHTS for delayed death inhibitors of the malarial parasite plastid, 96 hour incubation | 320,000 compounds, 6.9% hits | P. falciparum luciferase reporter growth, 96 h | AID 504834, 2011 | Potency, µM (titrated, usually from 28.7 µM), inactives show at the top dose activity change, negative = inhibition, most hits filed as inhibitors; note: potency is the fitted concentration of half-maximal effect; % is set by controls: 0 for no effect and ±100 for the full control effect
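Compounds incubated with erythrocytes infected by luciferase-expressing P. falciparum (2% hematocrit, 0.05% parasitemia final) for 96 hours, 37 C in 5% CO2. Growth inhibition scored as decreased luciferase luminescence.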
Shiga inhibitor: A qHTS for Small Molecule Inhibitors of Shiga Toxin; Vero cells, Shiga toxin protein synthesis inhibition reporter; inhibition, % at 38.7 µM; 290,000 compounds, 9.2% hits; in the data active = inhibition mostly above about 28%, no sharp cut-off; inactive = mostly below about 43%; note: 0% is about no effect
The depositor's hits bear a star; ? = inconclusive; nt = no result given; + = active, no number; [ ] = dose if it differs, or a comment. Compounds with a hit are over-represented: about 21% of the library has one in this group of screens. Unless noted, calls come from the whole dose curve; as a rule, active = well fitted inhibition curve with a large enough effect; inconclusive = small, poorly fitted or top-dose-only effect, or another doubt; inactive = no such curve, though single readings can be large or run the other way.

SMILES | NS1 function inh | Pf growth 48h | CHX counter | Pf growth 96h | Shiga inhibitor
Cc1cc(NC(=O)c2ccc(NC(=O)C(C)Oc3ccccc3)cc2)no1 (configuration not stated) | -2% | 6.6µM* | 9 | nt | 1
C=CCn1c(SCC#N)nnc1-c1ccc2ncccc2c1 | 5% | ? | 1 | ? | -8
Cc1cc(C)cc(N(CC(=O)O)S(=O)(=O)c2c(C)noc2C)c1 | 1% | 9% | -4 | nt | -8
COc1ccc(OCCSc2ncn[nH]2)cc1 | -15% | 71% | 17 | 40% | 30
N/C(=N\O)c1ccncc1 | 7% | 6% | -2 | 14% | -7
CCn1c(SCC(=O)NC2=NCCS2)nnc1C(C)NC(=O)c1ccccc1Br (configuration not stated) | 7% | 31% | -5 | -4% | 29
CCC(Cc1ccccc1)NS(=O)(=O)c1ccc2c(c1)NC(=O)C(C)S2 (configuration not stated) | -2% | -32% | -5 | 15µM* | 18
COc1ccc(C(=O)Nc2nc3ccccc3[nH]2)cc1 | -29% | -59% | -8 | -85% | -10
Nc1ccc(Br)c2cccnc12 | -7% | 13% | 8 | 27% | 13
O=S1(=O)C2CC3CCC2(CN1Cc1ccccc1)O3 (configuration not stated) | nt | nt | 7 | nt | 15
COC(=O)c1ccc(CSc2nnc(C)s2)cc1 | -7% | 149% | 38* | 3% | 67*
c1ccc(-c2nc(-c3nccc4ccccc34)oc2-c2ccccc2)cc1 | -6% | 45% | 46* | 33% | 74*
Cc1ccc(CCNCc2c(C(=O)O)c(C)n(-c3ccccc3)c2C)cc1 | 6% | -23% | 7 | ? | -10
O=C(NCc1ccccc1)C1=C[C@@H](C2CC2)C[C@@H](OCCCCO)O1 | -3% | 2% | 1 | -1% | 0
CCCNC(=O)c1ccc2c(=O)n3c(-c4ccc(C)cc4)csc3nc2c1 | -4% | -25% | -1 | -16% | -2
Cc1nnc(SCC(=O)c2ccc(Cl)cc2)s1 | 3% | 165% | 43* | 0% | 87*
CCOCC(=O)Nc1cc(C(=O)Nc2ccc(F)cc2)ccc1Cl | -1% | 50% | 29* | 81% | 33*
O=C(CC12CC3CC(C1)CC(CC(=O)NC1=NCCS1)(C3)C2)NC1=NCCS1 | -6% | 9.3µM* | -4 | nt | 2
Cc1ccc(/C=C/C(=O)Nc2cccc3cccnc23)o1 | -6% | 2% | 27 | 117% | -5
Cc1nn(C)cc1S(=O)(=O)N1CCN(c2ccccc2)CC1 | ? | 4% | -5 | 37% | -8
Cc1onc(-c2c(F)cccc2Cl)c1C(=O)NCc1ccco1 | ? | -10% | 2 | 1.5µM* | 9
CCOc1cc(/C=C2/C(=N)N3C(=NC2=O)SN=C3S(=O)(=O)CC)ccc1OC(=O)c1ccco1 | 15% | -4% | -2 | 10µM* | 12
O=C(CNC(=O)C1CC(=O)N(c2cccc3ccccc23)C1)Nc1ccccc1Br (configuration not stated) | nt | -13% | nt | ? | nt
Cc1ccsc1/C=N/Nc1nc(=O)[nH]nc1C | nt | ? | 34* | -7% | 112*
Oc1ccccc1C(Nc1nccs1)c1ccc2cccnc2c1O (configuration not stated) | 4% | 1.9µM* | 0 | 2.6µM* | 5
SMILES | NS1 function inh | Pf growth 48h | CHX counter | Pf growth 96h | Shiga inhibitor
CCN(CC(=O)Nc1cc(Cl)ccc1C)C(=O)C1CC1 | nt | -2% | nt | -3% | nt
CCCc1c(C(=O)Nc2ccc(C(F)(F)F)cc2)cnn1-c1ccccc1 | 2% | ? | 1 | ? | -3
COC(=O)c1ccc(CSc2ccc3nnc(-c4ccccn4)n3n2)o1 | -9% | ? | -2 | 10µM* | 8
O=C(CC1CCCCC1)Nc1nc2ccccc2s1 | 1% | 81% | 33* | 3% | 59*
CCN(CCCNC(=O)CNC(=O)c1nn(-c2ccc(OC)c(OC)c2)c(=O)c2ccccc12)c1ccccc1 | 5% | 12µM* | -2 | ? | -2
Cc1cc(C(=O)CN2C(=O)NC3(CCCc4ccccc43)C2=O)c(C)n1Cc1ccco1 (configuration not stated) | 0% | 1.7µM* | 2 | nt | 3
c1ccc(-c2cnnc3ccccc23)cc1 | nt | 23% | nt | 63% | nt
C=CCSc1nnc(-c2nnc(SCC=C)n2-c2ccccc2)n1-c1ccccc1 | 1% | ? | 6 | 6.6µM* | -10
O=C(Cc1ccccc1)Nc1ccc(NC(=O)c2cccs2)c(Cl)c1 | 1% | 7% | 14 | -4% | 9
CCc1ccccc1NC(=O)CCc1nc(-c2cccs2)no1 | nt | 12% | 20 | ? | 48*
Cc1ccccc1NC(=O)CSc1nnc(Cc2cccn2C)n1-c1ccc(F)cc1 | -12% | ? | -4 | 11% | -11
C=CCOc1ccc(C2c3c(oc4ccccc4c3=O)C(=O)N2c2ccccn2)cc1OCC (configuration not stated) | 4% | nt | nt | nt | nt
O=C(NNC(=O)C(c1ccccc1)c1ccccc1)c1cccs1 | 5% | -8% | 1 | ? | -5
COc1cc(N)ccc1NC(=O)c1cccs1 | 14% | ? | 13* | 21% | 6
O=C(NNC1=NCCCCC1)c1cccc([N+](=O)[O-])c1 | nt | 1% | -2 | 36% | -5
Cn1cc(C(=O)NC2CCCCC2)c(=O)c2cc(S(=O)(=O)N3CCCC3)ccc21 | -1% | -22% | -2 | 8.3µM* | -12
Cc1cccc(N2CCN(C(=O)C3CCN(c4nnc(-n5cccc5)s4)CC3)CC2C)c1 (configuration not stated) | -76% | 13µM* | 5 | ? | -5
NC(=O)c1ccccc1NC(=O)c1ccc2c(c1)OCO2 | -22% | 288% | 41* | 1% | 55*
CCOc1ccccc1NC(=O)c1cc(S(=O)(=O)NCc2ccco2)ccc1F | -3% | -30% | 42* | 51% | 35*
CC1(C(=O)OCC(=O)Nc2cccc(S(=O)(=O)NC3=NCCCCC3)c2)CC1(Cl)Cl (configuration not stated) | nt | -14% | -3 | -1% | -1
O=C(O)c1ccccc1Nc1ccc(OC(F)F)cc1 | nt | 2% | 35* | 43% | 43*
Cc1cc(C)c2c(=O)cc(C(F)(F)F)oc2n1 | 0% | 4% | -5 | -17% | -18
O=C(Nc1cccnc1)OC1CCCCC1 | nt | 75% | 19* | 42% | 36
Cc1nn(Cc2ccccc2)c(C)c1NC(=O)c1cc2nc(-c3ccco3)cc(C(F)(F)F)n2n1 | -30% | 12µM* | 6 | -10%[5.75 µM] | -4
O=C(Cn1ncc(Cl)c(Cl)c1=O)NC1CCCCC1 | nt | -24% | nt | ? | nt

Assay outcomes deposited in PubChem BioAssay by National Center for Advancing Translational Sciences (NCATS).
